Each structure is given as a SMILES string. Calls of active or inactive are those of the source.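 How the source made its calls: active means potency for halving colony growth of 5 µM or lower; inconclusive means potency above 5 µM but below 10 µM; inactive means potency of 10 µM or higher.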

This experiment is described as follows: qHTS for Inhibitors of Ubiquitin-specific Protease USP2a Using CHOP2 as the Reporter: Clonogenic Assay. Particulars: clonogenic colony formation, crystal violet, 10 days. The text has this: Homeostasis of cellular proteins is maintained through a combination of synthesis and degradation. The pathway that accounts for the majority of protein degradation is the ubiquitin-proteasomal pathway. Ubiquitin (Ub) is highly conserved in all cells and the generation of a multi-Ub chain typically targets proteins for degradation by the proteasome. However, ubiquitination is highly reversible and dynamic. Deubiquitination, the reverse process, is catalyzed through the action of enzymes referred to as isopeptidases or deubiquitinating enzymes (DUBs). This group of enzymes is collectively responsible for maintaining adequate pools of free ubiquitin and regulating the ubiquitination status of cellular proteins. […] To further visualize and quantitate the effect of compounds on cell proliferation, a colony forming or clonogenic assay was performed in 6-well plates using HCT116 cells. […] The colonies were visualized on the Typhoon imager (GE) using Cy5 detection, and quantitated with the associated software. […]
2 mL 300 cells/well were dispensed into a 6-well plate in DMEM with 10% FBS and 1% Pen-Strep and then incubated for 48 hours at 37 deg C, 5% CO2. […] The plate is dried overnight and then read on a GE Typhoon FLA 9500 in end-point mode (Ex 635, Em Long-Pass Red Filter)
In general terms: Quantitative high-throughput screening tests each substance at several concentrations.
As for `Cc1ccc(S(=O)(=O)Nc2cc(C(F)(F)F)ccc2C(=O)Nc2nc(-c3ccccc3)cs2)cc1`, the Potency was 3.6 µM (active).

For the origin of these results see PubChem BioAssay AID652254 (National Center for Advancing Translational Sciences (NCATS), 2013).
